LGR2 antag = inhibitors of bursicon-induced LGR2 CRE-luciferase signal, primary screen, cell-based, HEK293, CRE-luciferase reporter, bursicon stimulation; Drosophila bursicon receptor LGR2 (rickets); bursicon-stimulated, 4 h; inhibition, % at 9.99 µM; actives 0.35% (n = 380,000);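 active = drop in luminescence signal, shown as inhibition above about 50% in the replicate tests, limit read from the data, passing the limit was not always enough; inconclusive = probably only some replicates passing the limit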;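 also: agonist challenge used bursicon conditioned medium at about half maximal strength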
PAX8 reporter = inhibitors of PAX8-driven TPO luciferase reporter, primary screen, RMG-I cells, single concentration; SteadyGlo, 24 h; actives 1.2% (n = 360,000); inhibition, % at 12.6 µM;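 active = mean replicate inhibition at least 60% with every replicate also reaching 60%; inconclusive = only one of the two criteria is met; inactive = mean below 60% and not all replicates reaching 60%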;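 also: luciferase light reporting Pax8 driven TPO promoter activity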
PGC1a acetyl inh = inhibitors of PGC1a acetylation signal, primary screen, cell-based, U2OS, AlphaScreen, inhibitor mode; AlphaScreen anti-acetyl-lysine; with virally co-expressed GCN5 acetyltransferase; actives 0.17% (n = 350,000); AID 651687, 2012; inhibition, % at 15.6 µM;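 active = every replicate shows inhibition of at least 40%; inconclusive = mean inhibition at least 40% but some replicate below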
EBV LMP1 NFkB = EBV LMP1-driven NF-kappaB luciferase reporter inhibitors, primary screen, cell-based, luminescence, single point; LMP1-induced NF-kappaB luciferase reporter cells; inhibition, % at 12.5 µM; actives 0.69% (n = 350,000); in the data active = inhibition above about 41%; inconclusive = no clear call, values can overlap the other calls
TRPM1 prom inh = inhibitors of MITF-dependent TRPM1 promoter reporter, primary screen, cell-based, SK-MEL-5, single point, luciferase. SK-MEL-5 TRPM1 promoter luciferase, 24 h. inhibition, % at 12.5 µM. actives 0.83% (n = 330,000);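 active = mean inhibition across replicates of 60% or more, whatever share of single replicates reaches that level; inconclusive = some that reach 60%, reason not given; inactive = mean inhibition across replicates below 60%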
EWS-Fli inh = EWS/Fli-driven NR0B1 reporter inhibitors, primary screen, A673 cells, NR0B1 luciferase, luminescence, MLPCN library. actives 0.67% (n = 350,000). viability-normalised. AID 651661, 2012. inhibition, % at 12.6 µM;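 active = mean inhibition of at least 50% after viability correction, with every replicate also passing that limit; inconclusive = mean reaches 50% but only one of two replicates passes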;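 also: firefly luciferase signal divided by Alamar Blue viability fluorescence both relative to DMSO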
Large screens that a line does not name were inactive. Rows were chosen to be rich in hits. Some 2.2% of all compounds tested hit in one or more screens of this group.

Cc1nc2c(=O)n(C)c(=O)nc-2n(C)n1	PGC1a acetyl inh 78, EBV LMP1 NFkB 91, TRPM1 prom inh 110 (no result: LGR2 antag, PAX8 reporter, EWS-Fli inh)
COc1cc2c(cc1/C=C/[N+](=O)[O-])OCO2	LGR2 antag 103, TRPM1 prom inh 79
C/C(=C\c1ccc(N(C)C)cc1)[N+](=O)[O-]	LGR2 antag 96, TRPM1 prom inh 80, EWS-Fli inh 52 (no result: PAX8 reporter)
CN(C)c1ccc(/C=C/[N+](=O)[O-])cc1	none (no result: LGR2 antag, PGC1a acetyl inh)
O=C(Cc1ccncc1)N1CCCCN2[C@@H](CO)[C@@H](c3ccc(C#Cc4ccccc4F)cc3)[C@@H]2C1	none (no result: EBV LMP1 NFkB, TRPM1 prom inh)
C[C@@H]([C@@H](O)c1ccccc1)N(C)C(=O)Cc1ccccc1	none
COc1cc(/C=C/[N+](=O)[O-])ccc1OC(=O)c1cccnc1	EWS-Fli inh 56 (no result: LGR2 antag, PGC1a acetyl inh)
COC(=O)C1=C(c2ccc3ccccc3c2)C[C@@H]2CC[C@H]1N2C(=O)N1CCC(O)CC1	EBV LMP1 NFkB 85 (no result: LGR2 antag, PAX8 reporter, EWS-Fli inh)
OCC1OC(n2cnc3cc(Cl)c(Cl)cc32)C(O)C1O (stereo not drawn)	none (no result: EBV LMP1 NFkB, TRPM1 prom inh)
CC=Cc1ccc2n(c1=O)C[C@H]1[C@H](CO)[C@@H](C(=O)O)[C@@H]2N1S(=O)(=O)c1ccccc1F (mixture of isomers)	none (no result: PGC1a acetyl inh, EBV LMP1 NFkB, TRPM1 prom inh)
CCCC[C@@H](C)C[C@@H](C)C(=O)N(C)[C@@H](CC(C)C)C(=O)N[C@H](C(=O)N(C)[C@H](C(=O)N1C[C@@H](O)C[C@H]1C(=O)N1C(=O)C=C[C@@H]1C)C(C)C)C(C)OC(C)=O (stereo partly drawn)	TRPM1 prom inh 100 (no result: LGR2 antag, PAX8 reporter, PGC1a acetyl inh, EWS-Fli inh)
C=C1C(=O)O[C@@H]2C[C@@H](C)[C@@H]3C4OC4C(=O)[C@@]3(C)[C@@H](O)[C@H]12 (stereo partly drawn)	LGR2 antag 85, PAX8 reporter 104, EBV LMP1 NFkB 100, TRPM1 prom inh 101, EWS-Fli inh 73
C=C1C(=O)O[C@H]2[C@H]1[C@H](OC(=O)CC(=O)O[C@@H]1C[C@@H](C)[C@@H]3C=CC(=O)[C@@]3(C)[C@H]3OC(=O)C(=C)[C@H]13)C[C@@H](C)[C@H]1C=CC(=O)[C@]12C	PAX8 reporter 68 (no result: PGC1a acetyl inh)
Cc1ccc(OC(=O)N(C)C[C@@H]2OCc3ccccc3-c3c(n(C)c4ccccc34)C(=O)N([C@@H](C)CO)C[C@H]2C)cc1	PAX8 reporter 98 (no result: PGC1a acetyl inh, EBV LMP1 NFkB, TRPM1 prom inh)
C=C1C(=O)OC2CC(C)C3C=CC(=O)C3(C)C(O)C12 (stereo not drawn)	PGC1a acetyl inh inconclusive, EBV LMP1 NFkB 93, TRPM1 prom inh 100 (no result: LGR2 antag, PAX8 reporter, EWS-Fli inh)
COC(=O)[C@@H]1[C@@H](CO)[C@@H]2Cn3c(ccc(-c4ccc(F)cc4)c3=O)[C@H]1N2C(=O)c1ccccc1F	none (no result: EBV LMP1 NFkB, TRPM1 prom inh)
O=C(Cc1cccnc1)N1CCCCN2[C@H](CO)[C@@H](c3ccc(C#CC4CC4)cc3)[C@H]2C1	none (no result: LGR2 antag, EBV LMP1 NFkB, TRPM1 prom inh)
CN(C)C(=O)O/N=C(\N)COc1ccc(C(C)(C)C)cc1	EWS-Fli inh 57
COc1cc(/C=N/n2cnnc2)ccc1OC(=O)N(C)C	none (no result: PAX8 reporter, PGC1a acetyl inh)
NC(=O)c1c(Br)n(C2OC(CO)C(O)C2O)c2ncnc(N)c12 (stereo not drawn)	PAX8 reporter 85
CCOC(=O)C(O)(c1ccc(N(C)C(=O)COc2ccccc2)cc1)C(F)(F)F (stereo not drawn)	none (no result: LGR2 antag, EWS-Fli inh)
O=C(Cc1ccccc1)N1C[C@H]2[C@@H](c3ccccc31)[C@H](CO)N2Cc1ccccc1	none (no result: EBV LMP1 NFkB, TRPM1 prom inh)
O=C(NN=Cc1ccc(N(CCCl)CCCl)cc1)c1cccnc1	EBV LMP1 NFkB 47
Cc1ccc(OC(=O)N(C)C[C@H]2OCc3ccccc3-c3c(n(C)c4ccccc34)C(=O)N([C@@H](C)CO)C[C@@H]2C)cc1	none (no result: PGC1a acetyl inh, EBV LMP1 NFkB, TRPM1 prom inh)
Cc1ccc2c(C)c3ccc4ccccc4c3c[n+]2c1	TRPM1 prom inh 68
CC1CCC/C=C/C2CC(O)CC2C(O)/C=C/C(=O)O1 (stereo not drawn)	PAX8 reporter 127, PGC1a acetyl inh 73, TRPM1 prom inh 85 (no result: LGR2 antag, EWS-Fli inh)
N#Cc1cccc(-c2ccc([C@@H]3[C@@H](CO)N4CCCCN(C(=O)Cc5ccccc5)C[C@@H]34)cc2)c1	none (no result: EBV LMP1 NFkB, TRPM1 prom inh)
Cc1ccsc1/C=C1\C(=O)NC(=S)N(C)C1=O	TRPM1 prom inh 70
CCC1CN2CCc3cc(OC)c(OC)cc3C2CC1CC1NCCc2c1[nH]c1ccc(O)cc21 (stereo not drawn)	LGR2 antag 100, PAX8 reporter 101, PGC1a acetyl inh 70, EBV LMP1 NFkB 83, TRPM1 prom inh 97
COC(=O)[C@H]1[C@H](CO)[C@H]2Cn3c(ccc(-c4ccccc4F)c3=O)[C@@H]1N2	none (no result: PGC1a acetyl inh, EBV LMP1 NFkB, TRPM1 prom inh)
COc1ccc2c(c1OC)CN1CCc3cc4c(cc3[C@H]1C2)OCO4	none (no result: LGR2 antag, PAX8 reporter, PGC1a acetyl inh, EWS-Fli inh)
CN(C)CC(C(=O)Cc1ccccc1)c1ccccc1 (stereo not drawn)	PAX8 reporter 104
O=C(Cc1ccccn1)N1CC2(C1)[C@H](c1ccccc1)[C@@H](CO)N2Cc1ccccn1	none (no result: EBV LMP1 NFkB, TRPM1 prom inh)
COC(=O)C1=C(c2ccc(-c3ccccc3)c(F)c2)C[C@@H]2CC[C@H]1N2C(=O)N1CCC(C)CC1	EBV LMP1 NFkB 45 (no result: LGR2 antag, PGC1a acetyl inh)
O=C(Cc1cccnc1)N1CCCCN2[C@H](CO)[C@@H](c3ccc(C#CC4CCCC4)cc3)[C@@H]2C1	none (no result: EBV LMP1 NFkB, TRPM1 prom inh)
COc1cccc(-c2ccc([C@@H]3[C@H](CO)N4CCCCN(C(=O)Cc5ccncc5)C[C@@H]34)cc2)c1	none (no result: EBV LMP1 NFkB, TRPM1 prom inh, EWS-Fli inh)
O=C(Cc1ccccn1)N1CCCCN2[C@H](CO)[C@H](c3ccc(C#Cc4ccccc4)cc3)[C@H]2C1	none (no result: EBV LMP1 NFkB, TRPM1 prom inh)
COc1cccc(-c2ccc([C@H]3[C@@H](CO)N4CCCCN(C(=O)Cc5ccncc5)C[C@H]34)cc2)c1	none (no result: EBV LMP1 NFkB, TRPM1 prom inh, EWS-Fli inh)
N#Cc1c(Br)n(C2OC(CO)C(O)C2O)c2ncnc(N)c12 (stereo not drawn)	PAX8 reporter 82
C[C@H]1CCC[C@H](O)CCCCCc2cc(O)cc(O)c2C(=O)O1	none
CN1C(=O)/C(=C/c2ccc(Cl)s2)C(=O)NC1=S	none (no result: PGC1a acetyl inh)
C=C1C(=O)O[C@@H]2C[C@@H](C)[C@@H]3C=CC(=O)[C@@]3(C)[C@@H](OC(=O)CC(=O)O[C@H]3[C@@H]4C(=C)C(=O)O[C@@H]4C[C@@H](C)[C@@H]4C=CC(=O)[C@]43C)[C@H]12	PAX8 reporter 109, EBV LMP1 NFkB 92, TRPM1 prom inh 98, EWS-Fli inh 55 (no result: LGR2 antag, PGC1a acetyl inh)
C[C@H]1CCC/C=C/C2C[C@H](O)CC2[C@H](O)/C=C/C(=O)O1 (stereo partly drawn)	PGC1a acetyl inh 72, TRPM1 prom inh 80 (no result: LGR2 antag, PAX8 reporter, EWS-Fli inh)
C=C1C(=O)O[C@H]2C[C@@H](C)[C@@H]3C=CC(=O)[C@@]3(C)C[C@H]12	LGR2 antag 82, PAX8 reporter 108, EWS-Fli inh 59 (no result: PGC1a acetyl inh, EBV LMP1 NFkB, TRPM1 prom inh)
OC[C@@H]1[C@@H]2c3ccccc3NC[C@@H]2N1Cc1cccnc1	none (no result: EBV LMP1 NFkB, TRPM1 prom inh)

Source: PubChem BioAssay (Broad Institute)
